Source: PubChem BioAssay
The source made the active and inactive calls. No rule for the calls is given here.

What follows are compounds tested against Pantothenate synthetase (Mycobacterium tuberculosis (strain ATCC 25618 / H37Rv)) (UniProt P9WIL5) (assay: Recombinant Mtb pantothenate synthetase (PanC) inhibitors, coupled enzyme, confirmatory (AID 375;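 also: 0% = full reaction with vehicle and 100% = no enzyme background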)). Conditions: coupled enzyme assay; at 10 µM, stronger effect = higher value.
Chain of Pantothenate synthetase (Mycobacterium tuberculosis (strain ATCC 25618 / H37Rv)) (P9WIL5 whole entry, looked up): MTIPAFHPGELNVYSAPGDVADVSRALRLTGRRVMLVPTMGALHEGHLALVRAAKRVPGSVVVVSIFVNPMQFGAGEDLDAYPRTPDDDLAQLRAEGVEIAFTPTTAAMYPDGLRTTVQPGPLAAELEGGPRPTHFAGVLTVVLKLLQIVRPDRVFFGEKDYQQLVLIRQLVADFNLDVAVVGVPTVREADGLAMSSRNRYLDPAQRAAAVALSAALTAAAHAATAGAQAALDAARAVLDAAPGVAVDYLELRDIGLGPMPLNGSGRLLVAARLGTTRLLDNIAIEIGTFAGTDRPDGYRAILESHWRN

Q: How did the inhibition turn out when `O=C(NC1(C(=O)NC2CCCCC2)CCCCC1)c1ccc2c(c1)OCO2` was run?
A: 3% (inactive)

Q: With `O=C(COC(=O)c1ccc(Br)o1)Nc1ccc(S(=O)(=O)N2CCCC2)cc1` as the compound, how does the inhibition read?
A: 5% (inactive)

Q: `Cc1nc2ccc(Br)cn2c1NC(C)(C)C` was tested. Which inhibition did it give?
A: 0% (inactive)

Q: `Cc1cc(C)c2c(n1)nn1c(N3CCN(c4ccccc4C)CC3)cc(C)nc21` was tested. Which inhibition did it give?
A: 4% (inactive)

Q: With `Cc1cc(C(=O)NCCN2CCCCC2C)n(-c2ccccc2)n1` (stereo not given) as the compound, how does the inhibition read?
A: 0% (inactive)

Q: How did the inhibition turn out when `CCOC(=O)N1CCC(N2C(=O)c3ccc(C(=O)NCc4ccco4)cc3C2=O)CC1` was run?
A: 2% (inactive)

Q: For `CN(C)c1nc(Oc2ccc(N)cc2)nc(N(C)C)n1`, which inhibition is on record?
A: 0% (inactive)

Q: How did the inhibition turn out when `CN(C)c1ccc(C(=O)Nc2nnc(-c3ccc(Cl)cc3)o2)cc1` was run?
A: 0% (inactive)

Q: For `C=CCN(C(=O)CNS(=O)(=O)c1ccccc1)C(C(=O)NCCOC)c1ccncc1` (stereo not given), which inhibition is on record?
A: 0% (inactive)

Q: How did the inhibition turn out when `CCOC(=O)COc1ccc(S(=O)(=O)Nc2ccc3c(c2)OCO3)cc1` was run?
A: 2% (inactive)

Q: With `CCOC(=O)c1sc2nc(SCC#N)n(CCCN3CCCC3=O)c(=O)c2c1C` as the compound, how does the inhibition read?
A: 0% (inactive)

Q: `Cc1c(C(=O)Nc2cnccn2)oc2ccccc12` was tested. Which inhibition did it give?
A: 1% (inactive)

Q: Which inhibition does the source give for `COc1cccc(NC(=O)CSc2nnnn2C(C)C)c1` here?
A: 6% (inactive)

Q: Which inhibition does the source give for `CN(C)CC(O)COc1ccc(-c2ccc(C#N)cc2)cc1` (stereo not given) here?
A: 3% (inactive)

Q: How did the inhibition turn out when `O=C(OCc1cc2ccccc2[nH]c1=O)c1ccncc1` was run?
A: 7% (inactive)

Q: `O=C(NC1CCCCC1)c1nc2c(nnn2Cc2ccccc2Cl)c(=O)[nH]1` was tested. Which inhibition did it give?
A: 0% (inactive)

Q: With `CN(C)C(=O)Oc1ccc[n+](C)c1` as the compound, how does the inhibition read?
A: 4% (inactive)

Q: How did the inhibition turn out when `CCCCNC(=O)c1nnn(-c2ccccc2)c1N` was run?
A: 0% (inactive)

Q: With `Cc1ccc(C)c(OCC(O)CN2C(C)CCCC2C)c1` (stereo not given) as the compound, how does the inhibition read?
A: 0% (inactive)

Q: How did the inhibition turn out when `Clc1ccc(-n2ncc3c(NCCCn4ccnc4)ncnc32)cc1` was run?
A: 0% (inactive)

Q: With `CN(CC(=O)NCCC1=CCCCC1)S(=O)(=O)c1ccc2c(c1)CCC(=O)N2` as the compound, how does the inhibition read?
A: 0% (inactive)

Q: How did the inhibition turn out when `CCOC(=O)C(CC)(CCC(=O)O)c1csc(N)n1` (stereo not given) was run?
A: 0% (inactive)

Q: How did the inhibition turn out when `COc1cccc(NC(=O)N2CCC(N3CCCCC3)CC2)c1` was run?
A: 0% (inactive)

Q: For `CC(C)(C)OC(=O)N1CCCC1C(=O)N1CCc2ccccc21` (stereo not given), which inhibition is on record?
A: 0% (inactive)

Q: For `O=C(COC(=O)c1cnccn1)Nc1ccc2c(c1)OCO2`, which inhibition is on record?
A: 7% (inactive)

Q: How did the inhibition turn out when `Cc1ccc(C(=O)OCC(=O)Nc2ccc3c(c2)OCO3)o1` was run?
A: 4% (inactive)

Q: Which inhibition does the source give for `CN1CCc2c(sc3c2c(=O)n(-c2ccccc2)c2nnc(SCc4ccccc4)n32)C1` here?
A: 4% (inactive)

Q: For `COc1ccccc1OC(=O)c1ccc2nsnc2c1`, which inhibition is on record?
A: 0% (inactive)

Q: For `CCn1c(SCC(=O)Nc2nc(C)cs2)nnc1-c1ccco1`, which inhibition is on record?
A: 0% (inactive)

Q: With `CC12C(=O)N(CCC(=O)O)C(=O)C1C1C=CC2C1` (stereo not given) as the compound, how does the inhibition read?
A: 0% (inactive)

Q: With `N#Cc1c(/N=C/c2ccco2)sc2c1CCC2` as the compound, how does the inhibition read?
A: 0% (inactive)

Q: `O=C(O)CCN(CCC(=O)O)c1nnc(SCc2ccccc2)s1` was tested. Which inhibition did it give?
A: 2% (inactive)

Q: For `C[C@@H]1C[C@H]2[C@@H]3C[C@H](F)C4=CC(=O)C=C[C@]4(C)[C@@]3(F)[C@@H](O)C[C@]2(C)[C@@]1(O)C(=O)CO`, which inhibition is on record?
A: 0% (inactive)

Q: `O=c1c2ccccc2c(/C=N/n2cnnc2)c(O)n1-c1ccccc1` was tested. Which inhibition did it give?
A: 2% (inactive)

Q: For `COc1cccc(-c2noc(CCC(=O)NC3CCCCC3)n2)c1`, which inhibition is on record?
A: 1% (inactive)

Q: How did the inhibition turn out when `Cc1ccc(-c2noc(CCC(=O)NCCc3ccccc3Cl)n2)cc1` was run?
A: 1% (inactive)

Q: How did the inhibition turn out when `O=C1c2ccccc2C(Nc2ccc3c(c2)OCO3)N1Cc1ccc2c(c1)OCO2` (stereo not given) was run?
A: 0% (inactive)

Q: With `CNCCCC12CCC(c3ccccc31)c1ccccc12` as the compound, how does the inhibition read?
A: 0% (inactive)

Q: `CC(C)OP(=O)(c1ccc(N(C)C)cc1)C(O)c1ccccc1F` (stereo not given) was tested. Which inhibition did it give?
A: 0% (inactive)

Q: Which inhibition does the source give for `CCOC(=O)c1cccc(NC(=O)CSc2nnc(-c3cccnc3)n2CC)c1` here?
A: 0% (inactive)
